About 83,000 compounds went through this panel and 20% of them were active in at least one assay; those are over-represented in the sample as a whole.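 Growth was measured after 48 h exposure to one concentration of compound in 96-well plates. Values under 10 count as active.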 Values without a mark were called inactive. The source made the active and inactive calls.
tested on: HS 578T breast; experiment: NCI-60 one-dose screen, 48 h (100 = growth as untreated, 0 = no growth, -100 = all killed); conditions: 10 µM unless noted
Method: Growth inhibition of the HS 578T human tumor cell line is measured as a screen for anti-cancer activity. Cells are grown in 96 well plates and exposed to the test compound for 48 hours. Compounds are tested at a single concentration, which is 10^-5 M for most compounds. The reported endpoint is percent growth (GI% or GIPRCNT), where numbers from 0 - 100% represent growth inhibition, and numbers from -100% - 0 represent cell death. For example, a value of 40 represents 60% growth inhibition. A value of 0 means no net growth occurred over the course of the experiment. A value of -40 indicates 40% of cells at the beginning of the experiment died by the end of the experiment. A value of -100 means all cells are dead at the end of the experiment.
NCI-60 Human Tumor Cell Lines Screen was performed using the standard one-dose NCI protocol, which is described in more detail at https://dtp.cancer.gov/discovery_development/nci-60/default.htm.
Compounds with GIPRCNT values below 10 were considered active. Activity score was based on GIPRCNT using the following formula: […]
Score is 0 for GIPRCNT values of 100 or above, 50 for GIPRCNT values of 0, and 100 for GIPRCNT values of -100.

Compound | growth
O=C1Nc2cc(OC(F)(F)F)ccc2Oc2ccc(-c3ccnc(N4CCNCC4)c3)cc21 | 2.5% (active)
CN1CCN(Cc2ccc(NC(=O)c3cncc(C#Cc4cnc5ccc(O[C@H]6CCOC6)nn45)c3)cc2C(F)(F)F)CC1 | -34.1% (active)
O=C(CN1CCN(c2cc(=O)n(-c3ccccc3)c3ccccc23)CC1)Nc1ccc([N+](=O)[O-])cc1 | 89.9%
O=c1cc(-c2ccccc2)nc2sc(-c3c[nH]c4ccc(Br)cc34)nn12 | 113%
O=c1[nH]c(CNc2ccc(NCc3c(-c4ccccc4)no[n+]3[O-])cc2)nc2c1cnn2-c1ccccc1 | 85.8%
COc1cc2c3c(n(CCCN4CCCCC4)c(=O)c2cc1OC)-c1cc2c(cc1C3=O)OCO2 | -51.2% (active)
COc1cc(/C=N/Nc2ccnc3cc(Cl)ccc23)cc(OC)c1O | -38.8% (active)
O=C1c2c(c3c4cc(O)ccc4oc3c3[nH]c4ccccc4c23)C(=O)N1O | -8.67% (active)
C=CCn1c(SCC(=O)Nc2cccc(C(=O)/C=C/c3cccc([N+](=O)[O-])c3)c2)nc2ccccc2c1=O | 91.9%
Cc1ccc(/C=C/c2nn3c(-c4ccco4)nnc3s2)cc1 | 116%
CCN1C(=O)N(CC)C2C1NN=C1SC(c3ccccc3)=CC(=O)N12 (stereo not given) | 3.22% (active)
CN1CCN(Cc2ccc(NC(=O)c3cncc(C#Cc4cnc5ccc(NC6CCOCC6)nn45)c3)cc2C(F)(F)F)CC1 | -26% (active)
CN1C(=O)/C(=C/C=C/c2ccco2)SC1=S | 98.1%
O=C(NNc1nc2cc(F)cc(F)c2n2cccc12)c1ccncn1 | 34%
COc1ccc(-c2cc(-c3cccc4ccccc34)n3c(n2)nc2ccccc23)cc1 | 55%
CC(=O)Oc1ccc(CCN2C(=O)CSC2=S)cc1 | 100%
O=C(/C=C/c1cn(-c2ccccc2)nc1-c1ccc(Cl)cc1)c1cc2ccccc2oc1=O | 66.5%
Clc1ccc(-c2nc3ccc(/C(=N\N=C\c4ccccc4)c4ccccc4)cc3[nH]2)cc1 | 99.9%
COCCC[C@H]1O[C@@](O)([C@H](C)[C@@H]2CC(OC)C(O)/C=C(C)/C=C(C)/C=C(\C)C(OC3O[C@@H](C)[C@H](O)C(O)[C@@H]3O)C(C)/C=C(C)/C=C(OC)/C=C(\C)C(=O)O2)C(OC)C(O)[C@]1(C)O[C@H]1C[C@@H](O)[C@H](O[C@H]2C[C@](C)(O)[C@H](O)C(C)O2)C(C)O1 (stereo not given in full) | 86.1%
CCOc1c(C#N)c(Nc2ccc(S(N)(=O)=O)cc2)c(C#N)c2nnc(C)n12 | 102%

Compound | growth
CCOC(=O)c1ccc(N/C=C/C(=O)c2ccccc2)cc1 | 113%
CS(=O)(=O)c1ccc(-c2nn(-c3ccccc3)cc2/C=N/NC(=O)c2ccncc2)cc1 | 108%
C#C[C@]1(O)CC[C@H]2[C@@H]3CC=C4c5sc(Nc6cc(OC)ccc6OC)nc5CC[C@]4(C)[C@H]3CC[C@@]21C | -13.8% (active)
COc1ccc(/C=C/C(=O)c2nnn(-c3ccc(Br)cc3)c2C)cc1OC | 92.5%
Cc1cc(F)cc(NS(=O)(=O)c2ccc(-c3cnc(C4CC4)o3)cc2)c1 | 34.1%
CC1OC(O[C@@H]2C(O)C(CO)OC(O[C@H]3COC(O[C@H]4CC[C@]5(C)[C@H]6CC[C@]78OC[C@@]9(CC[C@](C)(C=O)C[C@H]97)[C@H](O)C[C@@]8(C)[C@]6(C)CC[C@H]5C4(C)C)[C@@H](OC4OC(CO)[C@@H](O)[C@@H](O)[C@@H]4O)[C@@H]3O)[C@H]2OC2OC[C@@H](O)[C@@H](O)[C@@H]2O)[C@@H](O)[C@@H](O)[C@H]1O (stereo not given in full) | -36.9% (active)
COc1ccc2c(c1)c(-c1nnc(N)nc1-c1cn(C)c3ccccc13)cn2C | 91.2%
CS(=O)c1nccc(-c2c(-c3ccc(F)c(OCCc4ccccc4)c3)nc3sccn23)n1 (stereo not given) | 99.8%
C/C(=C(/C)C1CC1CCN(C(=O)c1ccccn1)S(=O)(=O)c1ccc(C)cc1)C1CCCCC1 (stereo not given) | 102%
CCNC(=O)Oc1ccc(/C(=C(/C)c2ccc(Cl)cc2)c2ccc(OCCN(C)C)cc2)cc1 | 80.8%
O=C(c1ccc(O)cc1)[C@@H]1[C@@H]2CCCN2[C@@]2(C(=O)N(C(=O)c3ccc(F)cc3)c3ccccc32)[C@H]1c1ccc(F)cc1 | 105%
O=C(NNc1nc2cc(F)c(F)cc2n2cccc12)c1cccnn1 | 29.3%
COc1ccc2c(C3=C(c4cn(C)c5ccccc45)C(=O)NC3=O)coc2c1 | 9.64% (active)
O=c1c2c(O)cccc2oc2c3c(cc(O)c12)O[C@H]1OC=C[C@@H]31 | 94.9%
O=C1c2c(O)cc(O)cc2O[C@@H](c2ccc(O)cc2)[C@@H]1c1c(O)cc(O)c2c(=O)cc(-c3ccc(O)c(O)c3)oc12 | 102%
O=C(NCCCNc1cc(-c2cn(-c3ccccc3)nc2-c2cccc(O)c2)ccn1)Nc1cc(C(F)(F)F)cc(C(F)(F)F)c1 | 57.3%
CC(c1ccccc1)N1C(=O)/C(=C/c2csc(C#N)n2)SC1=S (stereo not given) | 103%
COc1cc(O)c2c(c1)/C=C/C[C@H](O)[C@H](O)C(=O)/C=C\C[C@H](C)OC2=O | -26.4% (active)
Clc1ccc(-c2csc(Nc3cccc(Nc4csc(-c5ccc(Cl)cc5)n4)c3)n2)cc1 | 73.4%
Cc1ccc(Cc2cnc(NC(=O)/C(C#N)=C/c3ccc(-c4ccc(Cl)cc4)o3)s2)cc1 | 102%

Source: PubChem BioAssay (NCI)
